NPC1 prom act = NPC1 promoter activation | Huh7 NPC1 promoter luciferase reporter, 24 h | Potency, µM (titrated, usually from 9.22 µM), for inactives: top-dose activation, hits mostly activators | actives 2.4% (n = 320,000); further: % of control where 0% means no effect; nearly all actives have a fitted effect of over 60% in size
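Stably transfected Huh7 (NPC1 promoter→luciferase), 1500 cells/well in Opti-MEM + 10% FBS, 2 h settle, then compound 24 h at 37 °C. Luminescence after 10 min with Amplite reagent.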
ELG1 genotoxic = inducers of genotoxicity in HEK293T ELG1-luciferase cells; actives 1.3% (n = 330,000); Potency, µM (doses to about 46 µM), inactives show at the top dose activity change, positive = activation, actives largely listed as activators; HEK293T ELG1-luciferase reporter, luminescence, 16 h; AID 504466; further: % of control where 0% means no effect; nearly all actives have a fitted effect of over 60% in size
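ELG1-luciferase HEK293T cells, 2,000/well; compound pinned in; 16 hr, 37 °C, 5% CO2; ONE-Glo, 30 min RT; luminescence on CCD imager.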
FLuc modulator = counter-screen for miR-21 project: firefly luciferase inhibitors or activators | P08659 | purified FLuc, Km substrates, luminescence inhibition | Potency, µM (doses to about 57.5 µM), inactives show at the top dose activity change, negative = inhibition, actives largely listed as inhibitors | actives 6.9% (n = 360,000) | AID 588342;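 further: plate controls were vehicle for no effect and reference inhibitor for full effect; nearly all actives have a fitted effect of over 55% in size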
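Purified P. pyralis luciferase (10nM final) with 10uM D-luciferin and 10uM ATP (Km levels) in 50mM Tris acetate pH 7.5, 10mM Mg acetate, 0.01% Tween-20, 0.05% BSA; qHTS 6-point titration, ~60 µM downward; luminescence read.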
Rab9 prom act = Rab9 promoter activation. Huh7 Rab9 promoter-luciferase reporter, luminescence, 24 h. Potency, µM (highest dose often 9.22 µM), inactives show top-dose activation, negative = inhibition, actives largely listed as activators. actives 2.8% (n = 320,000). AID 485297; further: % of control where 0% means no effect; nearly all actives have a fitted effect of over 60% in size
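Huh7 cells stably carrying Rab9 promoter–luciferase reporter, plated 1500 cells/well, compound added after 2 h and incubated 24 h at 37 °C; luciferase luminescence then read after 10 min with detection reagent.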
ELG1 repair inh = ELG1-dependent DNA repair inhibition. AID 504467. HEK293T ELG1-luciferase reporter, luminescence, 16 h; DNA damage induced by 5-fluorouridine. Potency, µM (highest dose often 46.1 µM), without a hit: at the top dose activity change, negative = inhibition, actives largely listed as inhibitors. actives 2.3% (n = 330,000); further: on the % scale 0 is the no-effect control and ±100 the full control effect; nearly all actives have a fitted effect of over 55% in size
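Luminescence from the luciferase reporter, measured 30 min after ONE-Glo reagent at room temperature, was the read-out. Beforehand, 2,000 cells per well were exposed for 16 hr at 37 °C to 5-fluorouridine together with compound or vehicle.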
SMN2 splice enh = increases expression of the SMN2 splice variant | HEK293 SMN2-luciferase splicing reporter, luminescence, 30-36 h | Potency, µM (top dose mostly 46.1 µM), inactives show at the highest dose activity change, positive = activation, actives largely listed as activators | actives 2.8% (n = 210,000); further: % of control where 0% means no effect; nearly all actives have a fitted effect of over 55% in size
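qHTS luciferase splicing reporter: luminescence rises when SMN2 exon 7 is included in transfected HEK293 cells. Compound exposure lasted 30-36 h at 37C, with 4.5 mM final sodium butyrate as control, followed by a ONE-Glo read.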
ELG1 FLuc counter = luciferase inhibition in cell-free luciferin readout for ELG1 hits. shares compounds with ELG1 repair inh. cell-free firefly luciferase luminescence counter-screen, ViewLux. Potency, µM (top dose mostly 46.1 µM), without a hit: at the highest dose activity change, negative = inhibition, actives largely listed as inhibitors. actives 3% (n = 350); further: on the % scale 0 is the no-effect control and ±100 the full control effect
ELG1 Luc conf = inhibits ELG1-dependent DNA repair in HEK293T cells, confirmed; shares compounds with ELG1 repair inh; HEK293T ELG1-luciferase levels, luminescence; cells co-treated with 5-fluorouridine; Potency, µM (titrated, usually from 46.1 µM), for the others: at the highest dose activity change, negative = inhibition, usual class: inhibitors; actives 68% (n = 670); AID 624248; further: on the % scale 0 is the no-effect control and ±100 the full control effect; nearly all actives have a fitted effect of over 55% in size
Target sequence (Q96QE3 whole entry, looked up): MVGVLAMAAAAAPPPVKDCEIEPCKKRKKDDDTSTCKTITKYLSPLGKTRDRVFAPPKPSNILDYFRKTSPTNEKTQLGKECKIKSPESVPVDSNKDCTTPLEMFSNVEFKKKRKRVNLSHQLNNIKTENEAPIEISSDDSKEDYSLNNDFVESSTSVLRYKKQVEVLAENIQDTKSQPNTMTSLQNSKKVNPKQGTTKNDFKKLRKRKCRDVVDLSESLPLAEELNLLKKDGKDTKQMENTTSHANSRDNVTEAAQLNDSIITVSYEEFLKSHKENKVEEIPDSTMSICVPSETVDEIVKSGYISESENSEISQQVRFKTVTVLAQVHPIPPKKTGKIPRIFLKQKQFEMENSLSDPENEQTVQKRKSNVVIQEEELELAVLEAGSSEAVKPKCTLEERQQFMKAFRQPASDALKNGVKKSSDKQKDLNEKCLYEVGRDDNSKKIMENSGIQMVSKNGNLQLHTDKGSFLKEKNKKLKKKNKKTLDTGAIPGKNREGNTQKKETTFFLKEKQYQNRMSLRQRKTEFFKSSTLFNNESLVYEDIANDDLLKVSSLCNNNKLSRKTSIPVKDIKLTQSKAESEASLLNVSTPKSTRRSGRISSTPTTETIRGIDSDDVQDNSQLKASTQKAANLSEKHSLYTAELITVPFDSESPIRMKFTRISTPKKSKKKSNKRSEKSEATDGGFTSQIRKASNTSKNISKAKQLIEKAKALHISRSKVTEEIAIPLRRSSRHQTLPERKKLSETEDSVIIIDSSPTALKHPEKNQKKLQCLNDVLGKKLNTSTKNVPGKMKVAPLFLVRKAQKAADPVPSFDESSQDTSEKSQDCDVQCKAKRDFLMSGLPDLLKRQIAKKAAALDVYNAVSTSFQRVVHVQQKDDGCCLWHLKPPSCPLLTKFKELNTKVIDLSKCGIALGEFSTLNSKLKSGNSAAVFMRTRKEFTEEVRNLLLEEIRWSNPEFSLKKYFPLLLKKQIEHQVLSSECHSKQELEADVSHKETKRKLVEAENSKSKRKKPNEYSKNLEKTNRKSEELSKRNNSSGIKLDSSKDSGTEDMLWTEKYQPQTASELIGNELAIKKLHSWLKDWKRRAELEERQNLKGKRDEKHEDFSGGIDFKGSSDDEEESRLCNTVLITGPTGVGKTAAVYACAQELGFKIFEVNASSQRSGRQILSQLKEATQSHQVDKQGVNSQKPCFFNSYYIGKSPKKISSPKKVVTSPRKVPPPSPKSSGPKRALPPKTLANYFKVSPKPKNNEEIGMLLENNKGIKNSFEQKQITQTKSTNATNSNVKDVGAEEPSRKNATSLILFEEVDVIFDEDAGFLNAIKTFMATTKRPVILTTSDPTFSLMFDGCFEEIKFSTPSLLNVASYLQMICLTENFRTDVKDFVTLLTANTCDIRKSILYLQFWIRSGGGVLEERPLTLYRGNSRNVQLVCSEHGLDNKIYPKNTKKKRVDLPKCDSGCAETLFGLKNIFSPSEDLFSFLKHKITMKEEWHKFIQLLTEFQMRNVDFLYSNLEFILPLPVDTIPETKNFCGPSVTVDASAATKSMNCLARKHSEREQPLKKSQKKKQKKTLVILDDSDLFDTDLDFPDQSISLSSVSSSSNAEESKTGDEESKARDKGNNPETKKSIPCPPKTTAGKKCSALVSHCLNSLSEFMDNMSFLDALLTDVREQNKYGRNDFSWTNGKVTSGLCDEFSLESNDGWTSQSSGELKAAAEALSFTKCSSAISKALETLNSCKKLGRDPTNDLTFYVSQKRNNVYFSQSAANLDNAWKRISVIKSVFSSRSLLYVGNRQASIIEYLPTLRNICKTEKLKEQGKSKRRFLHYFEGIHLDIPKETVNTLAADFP
ELG1 MMS Luc = inhibits ELG1-dependent repair under MMS stimulation in HEK293T cells; shares compounds with ELG1 repair inh; HEK293T luciferase-tagged ELG1 level, MMS stimulated; Potency, µM (highest dose often 46.1 µM), inactives show top-dose activity change, negative = inhibition, usual class: inhibitors; actives 53% (n = 670); further: on the % scale 0 is the no-effect control and ±100 the full control effect; nearly all actives have a fitted effect of over 60% in size
ELG1 5-FU = confirmation of ELG1 repair inhibitors: viability with 5FU. shares compounds with ELG1 repair inh. cell viability with 5-FU, ELG1-dependent repair. Potency, µM (series often up to 46.1 µM), for the others: at the top dose activity change, negative = viability loss, actives largely listed as cytotoxic. 670 tested, under 10 active. AID 624250;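 further: ELG1-luc HEK293T cells cotreated with 5-fluorouridine at 10 µM final; viability measured 16 h after compound addition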
ELG1 MMS viab = confirmation of ELG1 repair inhibitors: viability with MMS. Potency, µM (doses to about 46.1 µM), for inactives: at the highest dose activity change, negative = viability loss, actives largely listed as cytotoxic. AID 624251. Cell viability with MMS, ELG1-dependent DNA repair. actives 33% (n = 670). shares compounds with ELG1 repair inh;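 further: ELG1-luc HEK293T cells co-treated with 10 µM MMS; viability read 16 h after compound addition; on the % scale 0 is the no-effect control and ±100 the full control effect; nearly all actives have a fitted effect of over 60% in size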
Cell viab unstim = unstimulated viability counter-screen for ELG1 repair hits | shares compounds with ELG1 repair inh | cell viability counter-screen, unstimulated, luminescence | Potency, µM (titrated, usually from 45.9 µM), for the others: top-dose activity change, negative = loss of viability, usual class: cytotoxic | actives 8% (n = 900);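 further: compound exposure lasted 16 hours before reading; on the % scale 0 is the no-effect control and ±100 the full control effect; nearly all actives have a fitted effect of over 55% in size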
FLuc enzyme = inhibits purified firefly luciferase, counter-screen for ELG1 hits | Potency, µM (titrated, usually from 57.5 µM), for inactives: at the top dose activity, negative = inhibition, hits mostly inhibitors | actives 10% (n = 350) | AID 624253 | shares compounds with ELG1 repair inh | purified firefly luciferase, luminescence counter-screen; further: on the % scale 0 is the no-effect control and ±100 the full control effect
Numbers without * were called inactive; ? = inconclusive; . = not tested or not shown; [ ] = remark or other dose. This is a sample that favours compounds with a hit; in the whole collection about 9.2% have one here. The call rests on the fitted dose curve; in most records, active means well fitted curve in the direction sought with a large enough effect; inconclusive means small, poorly fitted or top-dose-only effect, or another doubt; inactive means no such curve, though single readings can be large; an effect the other way counts as inactive or inconclusive. Potency means the concentration at half of the fitted maximal effect.

SMILES	NPC1 prom act	ELG1 genotoxic	FLuc modulator	Rab9 prom act	ELG1 repair inh	SMN2 splice enh	ELG1 FLuc counter	ELG1 Luc conf	ELG1 MMS Luc	ELG1 5-FU	ELG1 MMS viab	Cell viab unstim	FLuc enzyme
CCOC(=O)c1cc(-c2cc(OC)c(OC)c(OC)c2)nc2c1c(=O)[nH]c(=O)n2Cc1ccccc1	-13%	8.2µM*	2%	-11%	13%	?	42%	.	.	.	.	?	-5%
CC(/C=C/C(=O)NO)=C\[C@@H](C)C(=O)c1ccc(N(C)C)cc1	.	.	.	.	.	1.4µM*	119%	.	.	.	.	14µM*	?
c1nc(CCO[C@H]2CCCCO2)cc2cc3c(cc12)OCO3	.	?	.	.	?	.	-39%	.	.	.	.	-4%	0.65µM*
O=C(Nc1ccccc1)c1nc[nH]c1C(=O)NCCCNC(=O)c1[nH]cnc1C(=O)Nc1ccccc1	.	-6%	.	.	2.9µM*	.	.	4µM*	11µM*	?	-1%	-11%	.
C=CCn1c(Oc2ccccc2F)nc2c1c(=O)n(C)c(=O)n2C	14%	-15%	1%	4%	4.1µM*	.	.	18µM*	20µM*	?	1%	3%	.
CCc1ccc2nc(SCC(=O)Nc3ccccc3N3CCOCC3)c(C#N)cc2c1	-35%	0%	-2%	-29%	?	.	4%	?	7.1µM*	-15%	11µM*	?	3%
CC(C)COc1ccc(-c2nn(-c3ccccc3)cc2CO)cc1	0%	0%	?	-5%	-13%	.	.	.	.	.	.	.	.
CCOC(=O)c1cc(S(=O)(=O)N2CCN(c3ccc(F)cc3)CC2)[nH]n1	.	.	-6%	.	.	.	.	.	.	.	.	.	.
COc1ccc2c(c1)c(CC(=O)Nc1ccccc1OC)c(C)n2C(=O)c1ccc(Cl)cc1	-4%	1%	-2%	-6%	-20%	-38%	3%	10µM*	?	?	?	-3%	3%
COc1cccc(-c2nc(S(=O)(=O)c3ccc(C)cc3)c(N3CCCCC3)o2)c1	.	.	1%	.	.	2%	.	.	.	.	.	.	.
CN1CCN(c2ncnc3scc(-c4ccccc4Cl)c23)CC1	0%	-17%	2%	-1%	4.1µM*	.	.	7.1µM*	16µM*	-10%	-2%	?	.
CCOc1ccc(C(c2c(O)cc(C)n(Cc3ccco3)c2=O)N2CCCCC2)cc1 (configuration not stated)	.	.	-18%	.	.	.	.	.	.	.	.	.	.
COc1ccccc1CN(Cc1nc2ccccc2c(=O)[nH]1)S(=O)(=O)c1ccc2ccccc2c1	-4%	-18%	1%	2%	3.7µM*	-39%	.	7.9µM*	6.3µM*	?	16µM*	18µM*	.
O=C(COc1ccccc1Cl)NCc1ccncc1	1%	3%	-3%	-4%	-8%	-24%	.	.	.	.	.	.	.
Cc1ccc(NC(=O)/C=C/c2ccc(Cl)cc2)nc1	6%	6%	?	?	12%	28%	.	.	.	.	.	.	.
O=C(CO/N=C/c1ccc(OC(F)F)cc1)NCc1ccco1	-5%	-5%	0%	0%	27%	1%	.	.	.	.	.	.	.
O=C(Cn1cnc2c(NCc3ccccc3)ncnc21)NCC1CCCO1 (configuration not stated)	.	-2%	.	.	23%	.	.	.	.	.	.	.	.
CC(C)(C)OC(=O)NCc1ccc(NC(=O)c2nc[nH]c2C(=O)NCCNC(=O)c2[nH]cnc2C(=O)Nc2ccc(CNC(=O)OC(C)(C)C)cc2)cc1	.	-2%	.	.	1.3µM*	.	.	1.1µM*	3.5µM*	8%	?	?	.

Screening results deposited in PubChem by National Center for Advancing Translational Sciences (NCATS).
